Inconclusive results are not listed.
Experiment: qHTS for identification of novel therapeutic agents for treatment of microphthalmiaassociated transcription factor (MiT) renal cell carcinoma (RCC) (AID 1963991)
Details: CellTiter-Glo, 48 h, stronger effect = lower value
Source text: PI: Marston Linehan Ph.D.
Urologic Oncology Branch, Center for Cancer Research (CCR)
National Cancer Institute (NCI), National Institute of Health (NIH), Bethesda, Maryland
MiT-Renal Cell Carcinoma (RCC) is characterized by genomic translocations involving microphthalmia-associated transcription factor (MiT) family members TFE3, TFEB, or MITF. MiT-RCC represents a specific subtype of sporadic RCC that is predominantly seen in young patients and can present with heterogeneous histological features making diagnosis challenging. Moreover, the disease biology of this aggressive cancer is poorly understood and there is no accepted standard of care therapy for patients with advanced disease. Tumor-derived cell lines have been established from human TFE3-RCC providing useful models for preclinical studies. TFE3-RCC tumor derived cell lines and their tissues of origin were characterized by IHC and gene expression analyses. An unbiased high-throughput drug screen was performed to identify novel therapeutic agents for treatment of MiT-RCC. Potential therapeutic candidates were validated in in vitro and in vivo preclinical studies. Mechanistic assays were conducted to confirm the on-target effects of drugs. The results of a high-throughput small molecule drug screen utilizing three TFE3-RCC tumor-derived cell lines identified five classes of agents with potential pharmacological efficacy, including inhibitors of phosphoinositide-3-kinase (PI3K) and mechanistic target of rapamycin (mTOR), and several additional agents, including the transcription inhibitor Mithramycin A. Upregulation of the cell surface marker GPNMB, a specific MiT transcriptional target, was confirmed in TFE3-RCC and evaluated as a therapeutic target using the GPNMB-targeted antibody-drug conjugate CDX-011. […] The results of the high-throughput drug screen and validation studies in TFE3-RCC tumor-derived cell lines have provided in vitro and in vivo preclinical data supporting the efficacy of the PI3K/mTOR inhibitor.
SEQUENCE No. (e.g., 1, 2, 3, etc.); […] (e.g., Cells, Incubation, Reagent, etc.); VALUE; DESCRIPTION.
1; Cells; 3 uL; white, solid-bottom Grenier assay plate.
2; Compounds; 23 nL; Kalypsis pin-tool (Wako USA).
3; Incubation; 48 hr; 37 C, 5% CO2, 95% humidity.
4; Reagent; 3 uL; CellTiter-Glo reagent (Promega).
5; Incubation; 15 min; room temperature.
6; Detection; Luminescence; ViewLux plate reader (PerkinElmer).
NOTES (numbers refer to Sequence numbers above)
1. Quantitative high-throughput screening (qHTS) of 1912 pharmacologically defined small molecule compounds was conducted on three TFE3-fusion cell lines bearing three different fusion partners (UOK109, UOK124, UOK145). Briefly, 500 cells in complete growth media were plated into white, solid-bottom, 1536-well tissue culture treated plates (Grenier Cat. 789173-F) using a Multidrop Combi cassette dispenser.
2. Twenty-three nanoliter of 1912 pharmacologically defined small molecule compounds of the NCATS Mechanism Interrogation PlatE (MIPE) version 4.0 were added to each assay plate using a Pintool Dispenser (Wako) equipped with 1536 pin head.
3. Plates were covered with stainless steel gasketed lids and incubated for 48 hours at standard cell culture conditions.
4. Viability was assessed by adding 3uL of CellTiter-Glo detection reagent (Promega).
5. Plates were covered with gasket lids and incubated for 15 minutes at room temperature.
6. Luminescence was measured on a ViewLux plate reader (PerkinElmer). Post-screen data processing used DMSO controls as 100% viability and empty wells as 0% viability and dose response curve fitting was done for all 11 concentrations for each compound.

[1] = TFE3-RCC UOK109 viability, measured here: UOK109 Z-AUC
[2] = TFE3-RCC viability, measured here: UOK124 Z-AUC
[3] = TFE3-RCC viability, measured here: UOK145 Z-AUC

Row | SMILES | z-score [1] | z-score [2] | z-score [3]
1 | COC(c1ccccc1)(c1ccccc1)[C@H](Oc1nc(C)cc(C)n1)C(=O)O | 1.16 | 0.918 | 0.706
2 | CC1CC2C3CCC4=CC(=O)C=C[C@]4(C)[C@@]3(F)[C@@H](O)C[C@]2(C)[C@@]1(O)C(=O)CO (some centres not stated) | 0.936 | 0.693 | 0.527
3 | OC(Cn1cncn1)(Cn1cncn1)c1ccc(F)cc1F | 0.751 | 0.906 | -0.107
4 | O=S(=O)(O)CCS | -0.566 | 1.05 | -0.757
5 | Cc1c(-c2ccc(O)cc2)n(Cc2ccc(OCCN3CCCCCC3)cc2)c2ccc(O)cc12 | 0.552 | 0.408 | 0.653
6 | Nc1[nH]c(=O)ncc1F | 0.532 | 0.978 | 0.221
7 | CCOC(=O)c1ccc(C#Cc2ccc3c(c2)C(C)(C)CCS3)nc1 | 0.0377 | 0.696 | 0.0993
8 | Nc1nc(N)nc(-c2cc(Cl)ccc2Cl)n1 | 0.0738 | 0.434 | 0.276
9 | NC(=O)c1ccc2[nH]ccc2c1 | 0.214 | 0.789 | -0.184
10 | CCN(CC)CCn1c(=O)c(Cc2ccc(OC)cc2)nc2ccccc21 | 0.411 | 0.577 | 0.628
11 | CNS(=O)(=O)Cc1ccc2[nH]cc(CCN(C)C)c2c1 | 0.748 | 0.938 | 0.747
12 | NCCCC(O)(P(=O)(O)O)P(=O)(O)O | 0.263 | 0.663 | 0.216
13 | CC(=O)CC(c1ccccc1)c1c(O)c2ccccc2oc1=O (configuration not stated) | 0.83 | 0.655 | 0.641
14 | O=C(O)CCn1c2c(c3ccccc31)C[C@H](NS(=O)(=O)c1ccc(F)cc1)CC2 | 0.68 | 0.798 | 0.766

Reference: PubChem BioAssay (NCATS)
